Source: PubChem BioAssay (NCATS)
Inconclusive results are not listed. Calls of active or inactive are those of the source. The call rests on the fitted dose curve; in most records, active means well fitted curve in the direction sought with a large enough effect; inconclusive means small, poorly fitted or top-dose-only effect, or another doubt; inactive means no such curve, though single readings can be large; an effect the other way counts as inactive or inconclusive.

What was measured:
[1] = molecular target: Glutathione peroxidase 1 (Homo sapiens) (UniProt P07203); assay: Primary qHTS Assay for Inhibitors of Recombinant Selenoprotein Glutathione Peroxidase 1 (GPX1) (AID 1845191); further: nearly all actives have a fitted effect of over 65% in size; on activity, negative = inhibition: on the % scale 0 is the no-effect control and ±100 the full control effect
Chain of Glutathione peroxidase 1 (Homo sapiens) (P07203 whole entry, looked up): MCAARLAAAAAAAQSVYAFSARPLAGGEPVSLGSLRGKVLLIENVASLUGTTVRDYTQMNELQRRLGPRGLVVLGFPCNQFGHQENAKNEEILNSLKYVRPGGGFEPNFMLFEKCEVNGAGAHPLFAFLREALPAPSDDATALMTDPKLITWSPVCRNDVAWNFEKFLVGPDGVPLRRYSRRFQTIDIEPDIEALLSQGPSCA
Outline: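 GPX1 10 nM, GR 100 nM, GSH 1 mM, NADPH 0.5 mM, CHP 0.5 mM (final). 30-min cpd preincubation, RT. Ex340/Em450 read t=0, t=15 min.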

[2] = molecular target: Phospholipid hydroperoxide glutathione peroxidase GPX4 (Homo sapiens) (UniProt P36969); assay: Primary qHTS Assay for Inhibitors of Recombinant Selenoprotein Glutathione Peroxidase 4 (GPX4) (AID 1845192); further: nearly all actives have a fitted effect of over 65% in size; on activity change, negative = inhibition: series mostly up to about 50 µM; on the % scale 0 is the no-effect control and ±100 the full control effect
Chain of Phospholipid hydroperoxide glutathione peroxidase GPX4 (Homo sapiens) (P36969 whole entry, looked up): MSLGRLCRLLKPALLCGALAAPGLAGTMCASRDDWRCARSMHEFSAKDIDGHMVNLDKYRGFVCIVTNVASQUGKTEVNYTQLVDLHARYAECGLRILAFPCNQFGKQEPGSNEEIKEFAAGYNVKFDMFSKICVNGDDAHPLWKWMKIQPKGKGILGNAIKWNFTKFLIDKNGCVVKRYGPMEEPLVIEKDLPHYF
Outline: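 qHTS, GR-coupled: GPX4 200 nM + cpd 30 min RT → GSH 1 mM, NADPH 0.5 mM, GR 100 nM → CHP 0.5 mM start; fluor 340/450 at t0 and t15 min; no-enzyme wells as control.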

[3] = molecular target: Luciferin 4-monooxygenase (Photinus pyralis) (UniProt P08659); assay: Primary firefly luciferase (FLuc) qHTS assay for identification of artifact compounds. (AID 1845220); further: nearly all actives have a fitted effect of over 60% in size;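 on activity change, negative = inhibition: series mostly up to about 54 µM; plate controls were DMSO vehicle for no effect and no enzyme for full effect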
Outline: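 qHTS, 15 min compound preincubation with substrate (10 uM luciferin, 10 uM ATP) at RT, then 10 nM FLuc; 5 min; luminescence; % inhibition vs no-enzyme/DMSO controls, 4-parameter Hill fit.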

[4] = Primary fluorescence-based thiol-reactive (MSTI) qHTS assay for identification of artifact compounds. (AID 1845221); further: nearly all actives have a fitted effect of over 65% in size; further: potency means the concentration at half of the fitted maximal effect;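 on activity change, negative = thiol reactive: series mostly up to about 54 µM; thiol-reactive compounds lower the probe fluorescence signal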
Outline: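 First, 4 uM MSTI in 2% DMSO/PBS pH 7.4 was dispensed; next, compounds were added; then plates sat 1 h at room temperature without light. Finally, emission at 598 nm was recorded.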

[5] = system: Nanoluciferase (engineered Oplophorus gracilirostris luciferase); assay: Primary Nanoluciferase (NLuc) qHTS assay for identification of artifact compounds. (AID 1845222); further: series mostly up to about 54 µM
Outline: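 Luminescence read-out of secreted NLuc in S16 cell conditioned medium (1:55); compounds tested with 15 min RT preincubation, then Nano-Glo substrate 1:100, 5 min. % inhibition vs no-enzyme and DMSO controls, 4-parameter Hill fit.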

[6] = Primary redox qHTS assay for identification of artifact compounds. (AID 1845223);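 further: 0% = DMSO and 100% = reference compound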
Outline: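 Redox-cycling detection via DTT (250 uM final) oxidation coupled to Amplex Red (25 uM)/HRP (250 mU/mL) in HBSS. 15 min preincubation plus 30 min after DTT, room temperature. Ex/Em 525/598 nm; 4-parameter Hill fit against DMSO and 10 uM DA3003.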

[N-]=[N+]=N[C@]1(CO)O[C@@H](n2ccc(=O)[nH]c2=O)[C@@H](O)[C@@H]1O
inactive: Potency [1] | Potency [2] | Potency [3] | Potency [4] | Potency [5] | Potency [6]

C[S+](CC[C@H](N)C(=O)[O-])C[C@H]1O[C@@H](n2cnc3c(N)ncnc32)[C@H](O)[C@@H]1O (stereo not given in full)
inactive: Potency [1] | Potency [2] | Potency [3] | Potency [4] | Potency [5] | Potency [6]

CC(=O)c1cc2c(cc1O)OC(C)(C)C=C2
inactive: Potency [1] | Potency [2] | Potency [3] | Potency [4] | Potency [5] | Potency [6]

CC(C)=CCC[C@](C)(O[C@@H]1O[C@H](CO)[C@@H](O)[C@H](O)[C@H]1O)[C@H]1CC[C@]2(C)[C@@H]1[C@H](O)CC1[C@@]3(C)CC[C@H](O)C(C)(C)C3[C@@H](O[C@@H]3O[C@H](CO)[C@@H](O)[C@H](O)[C@H]3O[C@@H]3OC[C@@H](O)[C@H](O)[C@H]3O)C[C@]12C (stereo not given in full)
inactive: Potency [1] | Potency [2] | activity change, negative = inhibition [3] -4.76% [at 11.6 µM] | activity change, negative = thiol reactive [4] 136% [at 11.5 µM] | activity, negative = inhibition [5] -0.941% [at 11.6 µM] | redox activity (% of DA3003) [6] 12.7% [at 11.5 µM]

C/C1=C\CCC2=C[C@@H](OC2=O)c2c(C)coc2C1
active: Potency [4] 11.9 µM
inactive: Potency [1] | Potency [2] | Potency [3] | Potency [5] | Potency [6]

Cc1ccc(C)c(OCCn2cc(C(=O)O)c3ccccc32)c1
inactive: Potency [1] | Potency [2] | Potency [3] | Potency [4] | Potency [5] | Potency [6]

COc1cc(/C=C/C(=O)O[C@H]2[C@H](O)[C@@H](CO)O[C@@]2(CO)O[C@H]2O[C@H](CO)[C@@H](O)[C@H](O)[C@H]2O)ccc1O
inactive: Potency [1] | Potency [2] | Potency [3] | Potency [4] | Potency [5] | Potency [6]

COc1ccc(Oc2cc(C)c(-c3csc(NC(=O)c4ccncc4)n3)c(C)c2)cc1
inactive: Potency [1] | Potency [2] | Potency [3] | Potency [4] | Potency [5] | Potency [6]

CC(C)(C)CCN1C[C@@H]2C(CNC(=O)c3cc(Cl)cc(Cl)c3)[C@@H]2C1 (stereo not given in full)
inactive: Potency [1] | Potency [2] | Potency [3] | Potency [4] | Potency [5] | Potency [6]

C[C@H]1CC[C@@]2(OC1)O[C@H]1CC3C4CC[C@H]5C[C@@H](O)[C@H](O)C[C@]5(C)C4=CC(=O)[C@]3(C)[C@H]1[C@@H]2C (stereo not given in full)
inactive: Potency [1] | Potency [2] | Potency [3] | Potency [4] | Potency [5] | Potency [6]

C[C@H]1[C@H](O)O[C@@H]2O[C@@]3(C)CC[C@H]4[C@H](C)CC[C@@H]1[C@@]24OO3
inactive: Potency [1] | Potency [2] | Potency [3] | Potency [4] | Potency [5] | Potency [6]

COC(=O)C1=CO[C@@H](O)C2C(CO)=CCC12 (stereo not given in full)
inactive: Potency [1] | Potency [2] | Potency [3] | Potency [4] | Potency [5] | Potency [6]

CC(C)(C)c1cc(Br)cc([C@H](CC(=O)O)NC(=O)CNC(=O)c2cc(O)cc(NC3=NCC(O)CN3)c2)c1 (stereo not given in full)
inactive: Potency [1] | Potency [2] | Potency [3] | Potency [4] | Potency [5] | Potency [6]

C=C1C[C@@]23CCC4[C@@](C)(CCC[C@@]4(C)C(=O)OC)C2CC[C@@H]1C3 (stereo not given in full)
inactive: Potency [1] | Potency [2] | Potency [3] | Potency [4] | Potency [5] | Potency [6]

NC(=O)[C@H]1CCS[C@@H]2C[C@]3(CCCN3C(=O)Cc3ccc(NC(=O)COc4ccc(Cl)cc4Cl)cc3)C(=O)N12
inactive: Potency [1] | Potency [2] | Potency [3] | Potency [4] | Potency [5] | Potency [6]

CC(=O)N[C@@H](CCCCN)C(=O)N(C)[C@@H](CC(C)C)C(=O)N[C@H](C(=O)N(C)[C@@H](Cc1ccccc1)C(=O)N[C@H](Cc1ccccc1)C(N)=O)C(C)C
inactive: activity, negative = inhibition [1] 0.986% [at 4.49 µM] | outcome [2] inactive [at 4.52 µM] | activity change, negative = inhibition [3] 1.94% [at 6.45 µM] | activity change, negative = thiol reactive [4] 50.7% [at 6.41 µM] | activity, negative = inhibition [5] 2.14% [at 6.45 µM] | redox activity (% of DA3003) [6] -1.23% [at 6.41 µM]

C/C=C1\[C@H](O[C@@H]2O[C@H](CO)[C@@H](O)[C@H](O)[C@H]2O)OC=C(C(=O)OC)[C@H]1CC(=O)OC[C@H]1O[C@@H](OCCc2ccc(O)cc2)[C@H](O)[C@@H](O)[C@@H]1O
active: Potency [4] 2.24 µM
inactive: Potency [1] | Potency [2] | Potency [3] | Potency [5] | Potency [6]

C[C@@H]1O[C@@H](O[C@@H]2CO[C@@H](O[C@H]3CC[C@@]4(C)C(CC[C@]5(C)C4CC=C4[C@@H]6CC(C)(C)CC[C@]6(C(=O)O[C@@H]6O[C@H](CO)[C@@H](O)[C@H](O)[C@H]6O)CC[C@]45C)[C@]3(C)CO)[C@H](O)[C@H]2O[C@@H]2O[C@H](CO)[C@@H](O)[C@H](O)[C@H]2O)[C@H](O)[C@H](O)[C@H]1O (stereo not given in full)
inactive: Potency [1] | Potency [2] | outcome [3] inactive [at 11.6 µM] | activity change, negative = thiol reactive [4] 216% [at 11.5 µM] | activity, negative = inhibition [5] -0.413% [at 11.6 µM] | redox activity (% of DA3003) [6] 7.97% [at 11.5 µM]

COc1cc(/C=C/C=O)cc(OC)c1O[C@@H]1O[C@H](CO)[C@@H](O)[C@H](O)[C@H]1O
inactive: Potency [1] | Potency [2] | Potency [3] | Potency [5] | Potency [6]
active: Potency [4] 14.7 µM

C[C@@H]([C@@H](O)c1ccc(O)cc1)N1CCC(O)(c2ccccc2)CC1
inactive: Potency [1] | Potency [2] | Potency [3] | Potency [4] | Potency [5] | Potency [6]
